Consider 13 molecules from PubChem BioAssay (NCI).

This is part of a sample that, as a whole, favours compounds with a hit. Of some 83,000 tested, about 20% had one in any assay.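 Values shown are percent growth following 48 h exposure of cells in 96-well plates to a single concentration of compound; below 10 was considered active.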 A number with no mark means an inactive call. Calls of active or inactive are those of the source.

Common to all, as to test: NCI-60 one-dose screen, 48 h (100 = growth as untreated, 0 = no growth, -100 = all killed)
Holding throughout (details): 10 µM unless noted

The test system of assay [1] is NCI-H23 lung.
Assay [2] deals with NCI-H226 lung.
Assay [3] relates to NCI-H322M lung.
Assay [4] has as its system HOP-62 NSCLC.
For assay [5], the system named is NCI-H460 lung.
The test system of assay [6] is NCI-H522 lung.
In assay [7] the test system is A549/ATCC NSCLC.
Assay [8] relates to 786-0 renal.
Assay [9] deals with COLO 205 colon.

As for `Cc1nc(Nc2ccccn2)sc1C(=O)CC(SCC(=O)Nc1ccc(Cl)cc1)c1ccccc1F` (stereo not given), the growth was -0.749% (active) in assay [1]; 48% in assay [2]; 19.6% in [3]; 10.1% in [4]; 6.78% (active) in assay [5]; -12.8% (active) in assay [6]. In addition, the growth was 6.38% (active) in [7] and 10.9% in [8].

For `Cc1ccc(S(=O)(=O)c2nc(S(=O)(=O)c3ccc(C)cc3)c(Cl)s2)cc1`, the growth was 36.8% in assay [1]; 1.5% (active) in [2]; 89.7% in [3]; 105% in [4]; 41.5% in [5]; -89.5% (active) in assay [6]. The growth was 92.8% in [7] and -49.6% (active) in assay [8].

As to `O=C(Nc1ccccc1)N1CCN(c2cc(-c3cn(-c4ccccc4)nc3-c3cccc(O)c3)ccn2)CC1`, the growth in assay [1] was 71%; in [2], 75.4%; in [3] it was 104%; in [4] it was 80.8%; in [5], 70%; in assay [6] it was 74.1%. The growth in [7] was 53.9%; in [8], 94.6%; in assay [9], 45.1%.

As to `COC1=C[C@]23CCC(=O)N2CCc2cc4c(cc2[C@@H]3[C@@H]1OC(=O)[C@H](C)O)OCO4`, the growth in assay [1] was 9.59% (active); in assay [2], 11%; in [3] it was 69.7%; in [4], 46.6%; in assay [5], -5.4% (active); in assay [6], -48.1% (active). The figures for the growth in [7], in assay [8] and in assay [9] were 7.1% (active), 22.7% and 28.4%, respectively.

As for `COc1ccc2c(c1)c(-c1cc3nc(-c4cn(C)c5ncc(Br)cc45)cc(N)n3n1)cn2C`, the growth in assay [1] is -36.8% (active); in assay [2], 0.447% (active); in assay [3], -39.8% (active); in assay [4], -21.1% (active); in assay [5], -35.4% (active); in assay [6], -72.1% (active). In addition, the growth in assay [7] is -4.96% (active); in assay [8], -94.8% (active); in assay [9] it was -74.6% (active).

On to `O=C(O)Cn1c(O)c(/C=C2/C=c3cc4c(cc3=NC2=O)OCCO4)sc1=S`, for which the growth in assay [1] is 97.7%; in assay [2], 103%; in [3] it was 101%; in assay [4] it was 105%; in [5], 118%; in [6], 103%. Further, the growth was 114% in assay [7], 108% in assay [8] and 119% in [9].

On to `COc1cc(C2CC(c3ccc(S(=O)(=O)NCCNc4nc(Nc5ccc(F)cc5)nc(N(C)C)n4)cc3)=Nc3c(N)nc(N)nc3N2)cc(OC)c1OC` (stereo not given), for which the growth was 93.5% in assay [1]; 91.4% in [2]; 86.7% in assay [3]; 94.3% in [4]; 84.5% in assay [5]; 84.2% in assay [6]. For the same molecule, the growth in [7] is 97.9%; in assay [8], 75.3%; in [9], 104%.

On to `O=c1oc2ccccc2cc1-c1csc(N=Nc2c(O)[nH]c3ccc(Cl)cc23)n1`, for which the growth was 98.7% in [1]; 98.3% in assay [2]; 114% in assay [3]; 101% in [4]; 109% in assay [5]; 98.7% in assay [6]. The growth in [7] is 102%; in assay [8], 86.3%; in assay [9] it was 136%.

Turning to `C=C1CC[C@@H]2[C@]3(C)COC(c4cn[nH]c4-c4ccc(F)cc4)O[C@@H]3CC[C@@]2(C)[C@@H]1C/C=C1/C(=O)OCC1O` (stereo not given in full), the growth in assay [1] is -67.3% (active); in assay [2], -83.5% (active); in assay [3] it was 44%; in assay [4] it was -10.7% (active); in assay [5], -63.5% (active); in assay [6], -59.7% (active). Also, the growth in assay [7] is -14.2% (active); in assay [8], -89.2% (active); in assay [9] it was -39.4% (active).

Turning to `Cc1ccc(C(=O)NN2C(=O)/C(=C/C=C/c3ccc([N+](=O)[O-])o3)SC2=S)cc1`, the growth in assay [1] was -84% (active); in assay [2] it was -95.6% (active); in assay [3], -76.9% (active); in [4] it was -70% (active); in [5], -57.6% (active); in assay [6], -90.7% (active). The growth was -76.5% (active) in [7], -86% (active) in assay [8] and -83.9% (active) in assay [9].

Take `CC(=O)c1cc(C(=O)c2ccccc2)n2c1ccc1ccccc12`: the growth is 105% in assay [1]; 94% in [2]; 94.3% in assay [3]; 87.5% in assay [4]; 111% in [5]; 97.4% in assay [6]. Moreover, the growth in [7] is 108%; in assay [8], 98.7%; in assay [9], 110%.

Regarding `O=C(N1c2ccccc2Sc2ccccc21)n1ccc2cccnc21`, the growth in [1] was 77.9%; in assay [2] it was 81%; in assay [3] it was 74.7%; in assay [4] it was 77.5%; in assay [5], 48.7%; in [6], 56.3%. In addition, the growth was 75.8% in [7], 77.4% in [8] and 62.8% in assay [9].

Regarding `COc1c(F)ccc(C(=O)Nc2ccc3nc(NC(=O)C4CCCN(S(=O)(=O)c5ccc(C#N)cc5)C4)sc3c2)c1F` (stereo not given), the growth was 88.9% in assay [1]; 90.3% in [2]; 101% in [3]; 104% in assay [4]; 96.8% in assay [5]; 85.7% in [6]. The growth in assay [7] is 91.6%; in assay [8], 75.5%; in [9], 96.9%.
